Our source for the Inhibition values is ChEMBL document CHEMBL4513135, “CO-ADD screening of IQOG CSIS (Spain) compounds”.

Results with a measured potency or affinity are listed apart.

The test system of this assay is Cryptococcus neoformans. The note with it: Concentration 32 ug.mL-1; ASSAY_TEST Inhibition of Fungal Growth; detection method Resazurin; Absorption (OD600-OD570); plate type 384well; NBS; CORNING #3640.
As to `Cc1ccc(C2c3c(Cl)nnnc3Oc3ccc4ccccc4c32)cc1` (stereo not given), the Inhibition (in general, the relative decrease from the control value, in per cent) is reported as -3.15%.
As to `O=Cc1c(-c2ccc(Br)cc2)nc2ccccn12`, the Inhibition is -4.41%.
`Cc1nc2c3cnn(-c4ccccc4)c3nc(C)n2n1`: the Inhibition is on record as -6.35%.
In the case of `C#CCNc1nc(N)c(C#N)cc1C#N`, the Inhibition was -24.9%.
With `Cc1cnc2ccc(Cl)cn12` the figure was 1.56%; with `CCC(Cc1ccccc1)NNC(=O)c1cc2ccccc2[nH]1` (stereo not given), -1.62%.
As for `COC(=O)C(=Cc1ccc([N+](=O)[O-])cc1)NC(=O)c1ccccc1`, the figure is -0.7%.
As for `CCOC(=O)C1=C(C)OC(N)=C(C#N)C1c1ccccc1OC` (stereo not given), the figure is -0.68%; as for `N#CC1(Br)C(=NBr)Oc2ccc3ccccc3c2C1c1ccccc1` (stereo not given), -1.83%; as for `C#CCN(C)Cc1cc2cc(OCc3ccccc3)ccc2n1C.O=C(O)C(=O)O`, -91.88%.
For the compound `CCOC(=O)C1=C(C)Nc2nc3c(c(N)c2C1c1ccc([N+](=O)[O-])cc1)CCCC3.Cl` (stereo not given), the Inhibition is -58.17%.
For `COc1ccc(C2c3c(ccc4ccccc34)OC(=N)C2(Br)C#N)cc1` (stereo not given), the Inhibition is recorded as -84.01%.
As for `C#CCNc1ncc(C#N)c(N)n1`, the figure is -34.7%.
With `C#CCN(C)c1cc(Cl)nc(N)n1` the figure was -46.13%; with `Cc1nc(NO)c2c(C)nn(-c3ccccc3)c2n1`, -3.47%.
Regarding `N#CC1=C(N)Oc2ccc3ccccc3c2C1c1ccc(O)cc1` (stereo not given), the Inhibition is -36.73%.
With `COc1nc2nc3c(c(N)c2cc1C#N)CN(Cc1ccccc1)CC3` the figure was -69.67%; with `CCC(CC)NNC(=O)c1c[nH]c2ccccc12.Cl`, 4.78%; with `C=C1CN(C)c2c(C#N)cc(C#N)c(=N)n21`, -52.46%.
For the compound `COc1ccc(C2C(C#N)=C(N)Oc3c2ccc2ccccc32)c(OC)c1` (stereo not given), the Inhibition is -2.04%.
As for `C#CCN(C)Cc1cc2cc(O)ccc2n1C.Cl`, the figure is -73.69%.
In the case of `CSC1=NC2(CC2c2ccccc2)C(=O)N1` (stereo not given), the Inhibition is recorded as 1.03%.
As for `CC1Cc2ccccc2N1/N=C/c1ccccc1` (stereo not given), the figure is -3.88%; as for `C#CCN(C)Cc1cc2cc(OCCCC3CCN(C(=O)OC(C)(C)C)CC3)ccc2n1C`, -6.45%.
With `O=C1SC(SCc2ccccc2)=NC1=Cc1ccc2c(c1)OCO2` the figure was -6.24%; with `Cc1n[nH]c2c1C(c1ccc([N+](=O)[O-])cc1)C(C#N)=C(N)O2` (stereo not given), -4.51%.
As for `CC1CC(=O)Nc2c1c(Cl)nc1nc3c(c(N)c21)CCCC3` (stereo not given), the figure is -92.92%.
Regarding `O=C(N/N=C/c1cccc(Cl)c1)c1cc2ccccc2[nH]1`, the Inhibition is -2.87%.
Turning to `CCOC(=O)c1cc2cc(O)ccc2n1C(=O)OC(C)(C)C`, the Inhibition was -9.8%.
As for `N#CC1=C(N)Oc2c(ccc3ccccc23)C1c1c(Cl)cccc1Cl` (stereo not given), the figure is -4.89%.
With `COc1ccc2c(c1)cc(C(=O)O)n2C` the figure was -23.41%; with `CCOC(=O)CCc1c[nH]c2ccccc12`, -6.58%.
As for `Cc1ccc(C2c3c(nc4c(c3N)CCCC4)Oc3ccc4ccccc4c32)cc1` (stereo not given), the figure is 2.32%.
As for `Cc1nn(-c2ccccc2)c2nc(C)n3nc(-c4ccccc4)nc3c12`, the Inhibition is given as -5.73%.
With `N#Cc1cc(C#N)c(NCCCCC2CCN(Cc3ccccc3)CC2)nc1N` the figure was -105.28%; with `CCOC(=O)C1=C(C)Oc2nc3c(c(N)c2C1c1nccn1C)CCC3` (stereo not given), -84.25%; with `CC/C(C)=N/NC(=O)Cc1c[nH]c2ccccc12`, -5.32%.
With `CCOC(=O)/C(C#N)=C\c1ccc(Cl)cc1`, the Inhibition is on record as -5.03%.
As for `CCOC(=O)C1=C(C)Nc2nc3c(c(N)c2C1c1cccc(OC)c1)CCCC3` (stereo not given), the figure is -90.12%.
With `COC1=C(C#N)CC(C)C(=O)N1` (stereo not given) the figure was -33.52%.
